Source: the supplement of paper PMC4466236
In all, about 33,000 sequences were measured (“E-score (dimensionless, -0.5 to 0.5)”: median about -0.058, highest 2% from about 0.35 on). The sample as a whole holds a higher share of the highest values than the screen did.

The sequences below were run on MvaT (assay: PBM 8-mer E-score (mean of HK and ME arrays) (E-score (dimensionless, -0.5 to 0.5)); higher = stronger relative binding preference).
Protocol: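 Protein binding microarray: GST-tagged full-length MvaT (P. aeruginosa PAO1) bound to two universal double-stranded 60-mer arrays (ME and HK), each with a constant 25-mer primer and a variable 35-mer region covering all 8-mers. The 8-mer E-score (rank-based, range -0.5 to 0.5, >0.45 = specific binding) is the mean of the two arrays.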

| Sequence | PBM 8-mer E-score |
| --- | --- |
| ACAGGGCT | -0.196 |
| TATTTACA | 0.374 |
| CTACTATA | 0.292 |
| AAGACATG | 0.0346 |
| AATAAATC | 0.319 |
| GATACCGA | 0.0372 |
| CCACGACA | 0.011 |
| GATATTTA | 0.326 |
| GAACTTTA | 0.346 |
| AACACCCG | 0.00525 |
| ACATATAA | 0.446 |
| GAAGTTGA | 0.0448 |
| CTCGCCTA | 0.0159 |
| ATTTAGAA | 0.321 |
| AAACATAG | 0.216 |
| ATATAATC | 0.415 |
| ATAAACTC | 0.269 |
| ACATATCG | 0.243 |
| GCTTAATA | 0.352 |
| CTAGCCTA | -0.138 |
| CATATACA | 0.275 |
| GTTTTCAA | 0.148 |
| CCCTGTTA | -0.0586 |
| ATTTAAGG | 0.101 |
| CTTTATTC | 0.209 |
| ACCTAACA | -0.00971 |

| Sequence | PBM 8-mer E-score |
| --- | --- |
| TGTAAAAA | 0.208 |
| GAAGATGA | -0.128 |
| GTATAAAC | 0.316 |
| AGCTAAGA | -0.0322 |
| ACTAAATA | 0.31 |
| AGTTAAGG | 0.135 |
| GTATTTAA | 0.368 |
| CGAAAGTC | -0.0957 |
| ACAGCATA | 0.147 |
| GATTTACA | 0.072 |
| AATATTCT | 0.36 |
| AATTAATC | 0.366 |
| TAACAGGA | 0.223 |
| AAATATAC | 0.333 |
| TCCAGGCA | -0.215 |
| AATCGTGG | -0.0233 |
| AGCAAGAG | -0.0917 |
| ATAAACTA | 0.356 |
| AAAACAAC | 0.282 |
| GGATTAAC | 0.111 |
| CCTAATTA | 0.358 |
| CATATTGA | 0.264 |
| CATATACG | 0.143 |
| AACATGTA | 0.347 |
| CATAAGAA | 0.126 |
| TAATATAA | 0.463 |

| Sequence | PBM 8-mer E-score |
| --- | --- |
| TACATATA | 0.402 |
| GATAAAGA | 0.271 |
| AAAGTTCA | 0.322 |
| AACCTCCC | -0.253 |
| CCGAGACA | -0.0391 |
| ATGTGGGA | 0.0305 |
| AGGGCATG | -0.207 |
| TGAATTAA | 0.376 |
| GCTTATAC | 0.166 |
| AAAGTGAT | 0.155 |
| ACTTTAAG | 0.254 |
| CGCGATAA | 0.143 |
| AGTATACC | 0.234 |
| ACGAACGA | -0.115 |
| CATATCTA | 0.122 |
| AAACAATC | 0.06 |
| GTAATTCA | 0.191 |
| ATTATAGA | 0.331 |
| ACTAGTTA | 0.345 |
| GTGAACCA | -0.139 |
| AGATATTC | 0.209 |
| AATTCGAC | -0.053 |
| AAATACAA | 0.33 |
| ATACTCAT | 0.175 |
| AAAACTGT | 0.0621 |
| CTCTATTC | -0.0516 |

| Sequence | PBM 8-mer E-score |
| --- | --- |
| TGTAATAA | 0.399 |
| CATTAATA | 0.369 |
| AGGAAGAG | -0.188 |
| AATTTAAT | 0.431 |
| AGATATAA | 0.373 |
| CCACCTCG | -0.129 |
| TACCATAA | 0.271 |
| AACTATGT | 0.258 |
| GCAATTAA | 0.324 |
| TTGATAAA | 0.253 |
| GAAGCATA | 0.00764 |
| GAATTTAA | 0.264 |
| CTATCCAA | -0.0391 |
| TATACAAA | 0.392 |
| AACATATT | 0.392 |
| CATGATAC | 0.111 |
| AAGTTATA | 0.442 |
| CGTGGATA | 0.112 |
| ATGTTATA | 0.442 |
| CACGCTCG | -0.168 |
| CTCTTATA | 0.289 |
| ACTAATAC | 0.247 |
| CTATAAAG | 0.0669 |
| GGGGCCAA | -0.225 |
| CCATAATA | 0.287 |
| AGATATCC | -0.0391 |

| Sequence | PBM 8-mer E-score |
| --- | --- |
| AGGAACCT | -0.139 |
| CATTTTAA | 0.176 |
| CAGTTATG | 0.189 |
| GGACAGTA | -0.0349 |
| AGATTGAC | -0.15 |
| CGATTTAA | 0.238 |
| ATTAATGA | 0.363 |
| AGAGGCTG | -0.304 |
| CACTTATG | 0.12 |
| AGGCTGAT | -0.0817 |
| CCTAATAC | 0.104 |
| CGGTGCTA | -0.21 |
| ACAATAAC | 0.324 |
| AAAATAAC | 0.378 |
| CGCAAGAG | 0.0446 |
| GAGTTTAA | 0.235 |
| ATAATTTC | 0.386 |
| ACTATAAA | 0.316 |
| AAATACTC | 0.207 |
| AACTTTCA | 0.351 |
| TCAAATAA | 0.28 |
| CTAAGCAC | -0.0271 |
| CACAATAG | 0.176 |
| AGTAGAGA | 0.0385 |
| CTTTTGTC | 0.0941 |
| ATAGTAAT | 0.353 |

| Sequence | PBM 8-mer E-score |
| --- | --- |
| CTTTGAAA | 0.141 |
| TACAATAA | 0.328 |
| GAGAGTAC | -0.0129 |
| AGGGACCC | -0.282 |
| ATTGGTGG | 0.00541 |
| GAATGGCA | -0.00364 |
| GAATGCGA | 0.0642 |
| CACTCGTC | -0.185 |
| GTCGTGAA | -0.22 |
| GCAATAGA | 0.127 |
| AAGATATC | 0.26 |
| AATATGAA | 0.329 |
| TAGTTTAA | 0.398 |
| GCATTTAA | 0.326 |
| CTGAATTA | 0.266 |
| GAAAATTA | 0.304 |
| ACTGGAAT | 0.118 |
| TCCCAACA | 0.111 |
| AGTTATGA | 0.319 |
| CCCTTTCC | -0.188 |
| ACTTAAGT | 0.314 |
| AGAATTAA | 0.301 |
| AATATAAA | 0.451 |
| CTTATAAC | 0.352 |
| GCAATTAC | 0.169 |
| GAGGGTGC | -0.16 |

| Sequence | PBM 8-mer E-score |
| --- | --- |
| CCTATTTC | 0.0116 |
| GAGATTAC | 0.135 |
| AACCTGCT | -0.0689 |
| AAAACTTA | 0.386 |
| TGTTTTAA | 0.302 |
| ACTGGAAG | -0.0943 |
| ATCATTAA | 0.259 |
| GAAATGAA | 0.17 |
| AACTCGGT | -0.0107 |
| ATGATCAA | 0.176 |
| GAGTTAGC | -0.00613 |
| AAGTTTAG | 0.288 |
| GATACAAA | 0.247 |
| ATATTTAC | 0.36 |
| CTTTATTA | 0.402 |
| ATAAATAG | 0.358 |
| AATGGGAT | 0.138 |
| ACAGGTGC | -0.152 |
| CGTATACA | 0.17 |
| GATTAAAA | 0.217 |
